{"source": "the supplement of paper PMC12532568", "note": "Structures can show the parent of a compound that is named as a salt."}
{"test_system": "Danio rerio larvae Tg(actc1b:ZsGreen-LC3), 3 dpf", "assay": "LC3 puncta relative area vs vehicle, without NH4Cl (log2 fold change); higher = more autophagosomes", "conditions": "10 µM; treatment time 16 h; NH4Cl: none", "experimental": "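Transgenic Tg(actc1b:ZsGreen-map1lc3) zebrafish larvae (2 dpf) were treated for 16 h with Tocris library compounds at 10 µM (n = 12 larvae per compound). Skeletal-muscle LC3 puncta area relative to body area was measured by high-content confocal imaging before and after 4 h of 100 mM NH4Cl (autophagic flux), normalised to vehicle (DMSO), and reported as log2 fold change.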"}
{"compound": "Oc1ccc2c3c1O[C@H]1c4c(c5ccccc5n4Cc4ccccc4)C[C@@]4(O)C(C2)N(CC2CC2)CC[C@]314", "note": "[N-Benzylnaltrindole hydrochloride]", "LC3 puncta (log2)": 0.458}
{"compound": "CS(=O)(=O)Nc1ccc(Cc2noc(-c3ccc4[nH]cc(CCN)c4c3)n2)cc1", "LC3 puncta (log2)": 0.431}
{"compound": "c1ccc(CCCN2CCN(CCOC(c3ccccc3)c3ccccc3)CC2)cc1", "LC3 puncta (log2)": 0.0674}
{"compound": "CN(C(=O)Cc1ccccc1)C(CN1CCCC1)c1ccccc1", "note": "(stereo not given) [N-MPPP Hydrochloride]", "LC3 puncta (log2)": 0.385}
{"compound": "CN1C[C@H](CNC(=O)OCc2ccccc2)C[C@@H]2c3cccc4c3c(cn4C)C[C@H]21", "note": "[Metergoline]", "LC3 puncta (log2)": 0.0502}
{"compound": "Fc1ccc(C(OCCN2CCN(C/C=C/c3ccccc3)CC2)c2ccc(F)cc2)cc1", "LC3 puncta (log2)": 0.527}
{"compound": "c1ccc2sc(C3(N4CCCCC4)CCCCC3)cc2c1", "note": "[BTCP maleate]", "LC3 puncta (log2)": 0.288}
{"compound": "O=c1[nH]oc2c1CCNC2", "note": "[THIP hydrochloride]", "LC3 puncta (log2)": 0.233}
{"compound": "S=C=Nc1cccc(C2(N3CCCCC3)CCCCC2)c1", "note": "[Metaphit]", "LC3 puncta (log2)": 0.663}
{"compound": "O=C(O)Cc1cccnc1C(=O)O", "note": "[Homoquinolinic acid]", "LC3 puncta (log2)": -0.131}
{"compound": "O=C(O)/C=C/CO", "note": "[trans-4-Hydroxycrotonic acid]", "LC3 puncta (log2)": -0.0373}
{"compound": "CN(C(=O)Cc1ccc(Cl)c(Cl)c1)[C@H](CN1CCCC1)c1ccccc1", "note": "[ICI 199,441 hydrochloride]", "LC3 puncta (log2)": 0.0954}
{"compound": "CO[C@]12C[C@@H](COC(=O)c3cncc(Br)c3)CN(C)[C@@H]1Cc1cn(C)c3cccc2c13", "note": "[Nicergoline]", "LC3 puncta (log2)": 0.51}
{"compound": "CCCN(CCC)[C@@H]1CCc2c(OC)cccc2[C@@H]1C", "note": "[(+)-UH 232 maleate]", "LC3 puncta (log2)": 0.36}
{"compound": "Cc1ccc(C[N+](C)(C)C)o1", "note": "[5-Methylfurmethiodide]", "LC3 puncta (log2)": -0.0134}
{"compound": "C=C(C)[C@H]1CN[C@H](C(=O)O)[C@H]1CC(=O)O", "note": "[Kainic acid]", "LC3 puncta (log2)": 0.377}
{"compound": "C=CCN1CC[C@]23c4c5ccc(O)c4O[C@H]2C(=O)CC[C@@]3(O)[C@H]1C5", "note": "[Naloxone hydrochloride]", "LC3 puncta (log2)": 0.085}
{"compound": "CCCN[C@@H]1CCc2c(OC)cccc2[C@@H]1C", "note": "[(+)-AJ 76 hydrochloride]", "LC3 puncta (log2)": 0.121}
{"compound": "c1ccc(C2CNCc3ccccc32)cc1", "note": "(stereo not given) [4-Phenyl-1,2,3,4-tetrahydroisoquinoline hydrochloride]", "LC3 puncta (log2)": 0.365}
{"compound": "Cc1[nH]c2ccc(O)cc2c1CCN", "note": "[2-Methyl-5-hydroxytryptamine hydrochloride]", "LC3 puncta (log2)": -0.132}
{"compound": "O=C(CCCN1CCC2(CC1)C(=O)N(Cc1cccc(F)c1)CN2c1ccccc1)c1ccc(F)cc1", "note": "[3'-Fluorobenzylspiperone maleate]", "LC3 puncta (log2)": 0.503}
{"compound": "C[C@H](N)Cc1cnc[nH]1", "LC3 puncta (log2)": 0.17}
{"compound": "Fc1ccc(C(OCCN2CCN(CCCc3ccccc3)CC2)c2ccc(F)cc2)cc1", "LC3 puncta (log2)": 0.491}
{"compound": "Cc1onc(O)c1C[C@H](N)C(=O)O", "LC3 puncta (log2)": 0.235}
{"compound": "NCCc1c[nH]c2ccc(C(N)=O)cc12", "note": "[5-Carboxamidotryptamine maleate]", "LC3 puncta (log2)": 0.0843}
{"compound": "CC(C)C[C@H]1C(=O)N2CCC[C@H]2[C@]2(O)O[C@](NC(=O)[C@@H]3C=C4c5cccc6[nH]c(Br)c(c56)C[C@H]4N(C)C3)(C(C)C)C(=O)N12", "note": "[Bromocriptine mesylate]", "LC3 puncta (log2)": 0.17}
{"compound": "c1ccc2c(c1)[I+]c1ccccc1-2", "note": "[Diphenyleneiodonium chloride]", "LC3 puncta (log2)": 0.217}
{"compound": "O=C(Cc1ccc(Cl)c(Cl)c1)N1CCCCC1CN1CCCC1", "note": "(stereo not given)", "LC3 puncta (log2)": 0.372}
{"compound": "CCCN(CCC)C1CCc2cccc(O)c2C1", "note": "(stereo not given) [8-Hydroxy-DPAT hydrobromide]", "LC3 puncta (log2)": 0.14}
{"compound": "CN1C(=O)CCS(=O)(=O)C1c1ccc(Cl)cc1", "note": "(stereo not given) [Chlormezanone]", "LC3 puncta (log2)": -0.0101}
{"compound": "CC(C)[C@@]1(NC(=O)[C@@H]2C[C@@H]3c4cccc5[nH]cc(c45)C[C@H]3N(C)C2)O[C@@]2(O)[C@@H]3CCCN3C(=O)[C@H](Cc3ccccc3)N2C1=O", "note": "[Dihydroergocristine mesylate]", "LC3 puncta (log2)": -0.412}
{"compound": "N[C@@]1(C(=O)O)CC[C@@H](C(=O)O)C1", "LC3 puncta (log2)": 0.259}
{"compound": "CC(=O)NCCc1c[nH]c2ccccc12", "note": "[N-Acetyltryptamine]", "LC3 puncta (log2)": -0.161}
{"compound": "CC(C(=O)OC1CC2CCC(C1)N2C)c1ccc(Br)cc1", "note": "(stereo not given) [PG-9 maleate]", "LC3 puncta (log2)": 0.116}
{"compound": "OC1CCCCC1N1CCC(c2ccccc2)CC1", "note": "(stereo not given) [(?)-Vesamicol hydrochloride]", "LC3 puncta (log2)": 0.548}
{"compound": "Clc1cccc(SC2CCNCC2)n1", "note": "[Anpirtoline hydrochloride]", "LC3 puncta (log2)": 0.143}
{"compound": "Cc1cc(C)cc(C(=O)OC2C[C@H]3CC[C@@H](C2)N3C)c1", "note": "(stereo not given in full) [Tropanyl-3,5-dimethylbenzoate]", "LC3 puncta (log2)": 0.0365}
{"compound": "N=C(NCc1ccc(Cl)cc1)SCCCc1c[nH]cn1", "note": "[Clobenpropit dihydrobromide]", "LC3 puncta (log2)": 0.454}
{"compound": "NCC(CS(=O)(=O)O)c1ccc(Cl)cc1", "note": "(stereo not given) [Saclofen]", "LC3 puncta (log2)": -0.022}
{"compound": "CCCN(CCC)C1CCc2ccc(O)cc2C1", "note": "(stereo not given) [7-Hydroxy-DPAT hydrobromide]", "LC3 puncta (log2)": -0.0217}
